Rows were chosen to be rich in hits. Some 3.5% of all compounds tested hit in one or more screens of this group.
GPR151 ag: activators of human GPR151. AID 1508602. 1% of 650,000 active. PathHunter beta-arrestin GPR151 cells, luminescence. activation, % at 11.2 µM. Q8TDV0; in the data active means activation above about 4.9%;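 further: 0% = median of compound wells and 100% = cells with positive control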
FBW7 act: activators of human E3 ligase FBW7; Q969H0; AlphaScreen FBW7–phospho-cyclin E peptide binding, activator screen; normalized activity (activation), % at 26.1 µM; 0.13% of 650,000 active; AID 1259310; in the data active means normalized activity above about 1.9%;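 further: purified mutant Fbw7 with reduced substrate affinity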
TEAD-YAP inh: TEAD-YAP interaction inhibition; HEK-TIYL cells, TEAD-Gal4/YAP UAS-luciferase luminescence; inhibition, % at 9.12 µM; AID 1259422; 1.4% of 640,000 active; in the data active means inhibition above about 32%;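 further: 0% = median of test compound wells and 100% = reference inhibitor wells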
MITF inh: inhibitors of human MITF; O75030; AlphaScreen MITF homodimerization, bead proximity signal; inhibition, % at 2.6 µM; 0.91% of 650,000 active; in the data active means inhibition above about 50%;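 further: 0% = vehicle wells with protein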
GPR151 confirm: confirmation of human GPR151 activators | shares compounds with GPR151 ag | GPR151 PathHunter beta-arrestin cells, luminescence, 90 min; % of EA-reagent control over plate median | activation, % at 11.2 µM | 6,700 tested, under 10 active | AID 1508609;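 active means mean percent activation across replicates above the confirmation screen cutoff of 4.91%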
GPR119 ag: GPR119 activation, counter-screen for GPR151 activators | shares compounds with GPR151 ag | GPR119 PathHunter beta-arrestin cells, luminescence, 90 min; 0 = compound-well median, 100 = enzyme-acceptor control | 0.3% of 6,700 active | activation, % at 11.2 µM;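 active means mean percent activation in the counterscreen above 29.09%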;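 further: counterscreen on off-target GPR119 to flag nonselective hits from the GPR151 activator screen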
Target sequence (Q8TDV5 whole entry, looked up): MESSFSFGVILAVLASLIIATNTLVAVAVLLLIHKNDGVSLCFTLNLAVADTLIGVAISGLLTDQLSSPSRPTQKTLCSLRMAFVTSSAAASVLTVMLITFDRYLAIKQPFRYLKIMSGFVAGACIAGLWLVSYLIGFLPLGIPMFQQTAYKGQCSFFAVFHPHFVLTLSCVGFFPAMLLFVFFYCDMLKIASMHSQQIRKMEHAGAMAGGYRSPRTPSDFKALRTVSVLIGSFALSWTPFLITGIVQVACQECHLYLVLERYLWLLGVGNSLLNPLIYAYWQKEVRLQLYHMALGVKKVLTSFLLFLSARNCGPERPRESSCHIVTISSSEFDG
Starred values were filed as active, the others as inactive; / = no result given; ! = not confirmed by another sample.

SMILES	GPR151 ag	FBW7 act	TEAD-YAP inh	MITF inh	GPR151 confirm	GPR119 ag
O=c1c2ccccc2nnn1CSc1ccc(Cl)cc1	-0.9	0.0	-77.8	-12.5	/	/
CC(CC(=O)Nc1nc2ccc([N+](=O)[O-])cc2s1)c1ccccc1 (stereo not drawn)	6.5*	0.2	15.9	18.0	0.6	9.1
Nc1ncnc(Nc2ccc(Nc3ccccc3)cc2)c1[N+](=O)[O-]	8.7*	0.3	7.0	23.1	-1.6	-1.4
CCCC1=NN2C(=N)/C(=C/c3ccc(-c4ccc(C(=O)OCC)cc4)o3)C(=O)N=C2S1	5.2*	-0.1	-0.1	3.5	1.0	18.6
CCCC(=O)Nc1ccc(NC(=O)c2cnccn2)cn1	8.0*	0.6	-9.2	-8.0	-1.0	-5.7
COc1ccc(N2C(=O)CC3CS(=O)(=O)CC32)cc1 (stereo not drawn)	-1.3	0.0	-15.5	-2.0	/	/
CC(c1ccccc1)c1cc(C(=O)N2CCCCCC2)on1 (stereo not drawn)	-0.1	0.1	-7.2	14.3	/	/
COc1ccccc1/C=C(\NC(=O)c1ccccc1)C(=O)Nc1cccc(C(C)=O)c1	5.8*	0.0	1.9	12.3	-1.2	-9.0
Cc1ccc(C2C=C(c3ccc(Br)cc3)Nc3nc4ccccc4n32)cc1 (stereo not drawn)	5.9*	-0.2	-64.7	4.3	-1.2	-1.5
Cc1ccc(/C=C2\NC(=O)N(Cc3ccc(Cl)cc3)C2=O)cc1	-1.5	-0.1	2.4	20.7	/	/
O=C(Nc1ccc([N+](=O)[O-])cc1)/C(=C/c1ccccc1)NC(=O)c1ccccc1	7.3*	-0.1	-2.1	-5.5	0.2	11.8
COc1ccc(C(NC(C)=O)c2cc(Cl)c3cccnc3c2O)cc1OC (stereo not drawn)	0.0	-0.4	4.3	21.5	/	/
CC(C)N(C(=O)CN(C)S(=O)(=O)c1ccc2c(c1)SCC(=O)N2)C1CCCCC1	-0.2	0.1	2.8	-6.9	/	/
O=C(Cn1cc2c(n1)CCCCC2)N1CCc2ccccc21	5.4*	-0.1	-3.9	3.2	-1.1	-1.6
NC(=O)c1cc2c(ccc3ccccc32)oc1=Nc1ccccc1	5.2*	-0.1	-8.1	2.6	-0.8	-7.6
COc1ccc(NC(=O)CCCC(=O)OCC(F)(F)C(F)F)cc1	5.0*	0.1	9.0	13.2	0.1	6.0
Cc1ccccc1-n1c(SCC(N)=O)nc2ccccc2c1=O	5.2*	-0.2	-2.7	-8.7	-0.9	-2.6
NS(=O)(=O)c1ccc(CCNC(=O)c2cc(-c3ccccc3)nc3ccccc23)cc1	6.2*	-0.2	3.2	-15.6	0.9	2.4
COC(=O)C1=CN(CC2CCCO2)C=C(C(=O)OC)C1c1cccc(F)c1 (stereo not drawn)	5.7*	0.4	-4.5	2.0	1.7	15.0
Cc1cc(OCCN2CC(C)CC(C)C2)ccc1[N+](=O)[O-] (stereo not drawn)	-0.7	-0.2	1.0	15.5	/	/
CN(CCc1ccccn1)Cc1cccc([N+](=O)[O-])c1	-1.3	0.1	-1.2	46.6	/	/
N=C1C(c2nc3ccccc3s2)=C(O)CN1/N=C/C=O	1.1	-0.2	1.5	1.2	/	/
CCCCNC(=O)c1cc(Nc2ccc(OC)c(OC)c2)nc2ccccc12	0.8	0.0	19.7	16.7	/	/
Oc1ccc(CCNc2ccnc(N3CCN(c4ccccn4)CC3)n2)cc1	6.2*	0.0	5.7	-6.8	-0.3	-2.3
CC(C)=CCC[C@@H](C)C1CC[C@@]2(C)C3=C(CC[C@]12C)[C@@]1(C)CCC(O)C(C)(C)[C@@H]1CC3 (stereo partly drawn)	7.7*!	0.0	6.5	-0.7	0.5	10.7
SMILES	GPR151 ag	FBW7 act	TEAD-YAP inh	MITF inh	GPR151 confirm	GPR119 ag
COC(=O)c1ccc(OCCCOc2ccc(C=O)cc2OC)cc1	-1.3	0.2	13.4	17.3	/	/
CCCN(CC(=O)Nc1ccccc1C)C(=O)CCl	8.4*	0.2	71.7*	3.2	0.0	-1.4
Cc1cccnc1NS(=O)(=O)c1ccc(CN2C(=O)c3cccnc3C2=O)cc1	6.0*	-0.1	-2.5	9.6	-0.2	2.0
COc1ccc(OC)c(C2=NS(=O)(=O)N(C)C(C(=O)N3CCC(C(N)=O)CC3)=C2)c1	-2.1	0.6	6.8	25.6	/	/
COC(=O)C1=CN(Cc2ccc(F)cc2)C=C(C(=O)OC)C1c1cccc(O)c1	5.2*	0.0	1.6	2.7	-0.4	10.1
CCNc1nc(NCC)n2c(SCC(=O)Nc3ccccc3C)nnc2n1	6.8*	0.0	3.0	-14.5	-0.1	0.9
O=C1CCCC2=C1C(c1ccc(F)c(Oc3ccccc3)c1)Nc1ccc(C(=O)c3ccccc3)cc1N2 (stereo not drawn)	1.6	-0.1	8.3	2.3	/	/
O=C(N/N=C/c1ccccn1)c1ccccn1	-3.1	-2.1	-31.9	48.1	/	/
COc1ccccc1NC(=O)CN(C)S(=O)(=O)c1ccccc1	-0.5	0.1	0.9	-29.6	/	/
C=CCOc1ccc(Br)cc1C1C(C#N)=C(N)Oc2n[nH]c(C)c21 (stereo not drawn)	-0.5	-0.1	-4.2	-0.6	/	/
Cc1cc(-c2n[nH]c(=S)n2-c2ccccc2)nn1C	18.2*	0.2	9.1	21.0	0.3	1.9
O=C(N/N=C/c1ccc(O)cc1)c1cccs1	-6.8	-0.1	-50.4	16.3	/	/
O=C(NCCO)C(=O)NCC(c1cccs1)S(=O)(=O)c1ccccc1 (stereo not drawn)	4.9*	-0.1	-1.4	2.5	-0.4	-11.7
CC(C)C(=O)Nc1ccc(S(=O)(=O)NCC2(c3ccccc3)CCOCC2)cc1	5.2*	0.2	-6.9	-0.4	-0.3	-5.4
CC(C)CC(NC(=O)c1ccccc1)C(=O)OCC(=O)c1ccccc1 (stereo not drawn)	0.5	0.0	-8.6	-10.7	/	/
CCOC1(OCC)N=C(N)C2(C#N)C(c3ccccc3F)C12C#N (stereo not drawn)	0.3	0.0	-5.0	0.3	/	/
COCCNC(=O)c1nn(C)c2c1CSc1ccccc1-2	6.7*	-0.1	-30.5	1.7	-0.9	-9.4
Cc1ccc(NC(=O)c2oc3ccc(S(=O)(=O)N4CCOCC4)cc3c2C)c(C)c1	-0.6	0.5	7.6	1.9	/	/
N#C/C(=C\c1ccco1)c1nc(-c2ccccc2)cs1	2.6	0.0	-66.7	-3.4	/	/
Nc1c(-c2ccccc2)cnc2c(-c3ccc(Cl)cc3)cnn12	-1.5	0.5	-22.4	6.4	/	/
CC(=O)C(C)Oc1cc(O)c2c(=O)cc(-c3ccccc3)oc2c1 (stereo not drawn)	-0.1	-0.2	-21.9	0.0	/	/
C#Cc1cccc(N2C(=O)c3cc4ccccc4c(-c4ccccc4)c3C2=O)c1	5.4*	-0.1	7.4	6.8	0.6	-5.0
CCc1n[nH]c(=S)n1/N=C/c1ccc(F)cc1	-0.5	0.2	-9.3	4.4	/	/
Cc1[nH]c(C(=O)OCC(=O)c2cc(C)n(C)c2C)c(C)c1C(C)O (stereo not drawn)	5.2*	-0.2	-19.5	1.8	1.1	0.2

Assay outcomes: PubChem BioAssay, The Scripps Research Institute Molecular Screening Center
